PHOSPHO1 inh – PubChem AID 1565. Phosphoethanolamine/phosphocholine phosphatase (Homo sapiens), Q8TCT1. recombinant PHOSPHO1, absorbance phosphatase assay. inhibition, % at 13.3 µM. 290,000 tested, 1.1% active; in the data active = inhibition above about 60%
Target sequence (Q8TCT1 whole entry, looked up): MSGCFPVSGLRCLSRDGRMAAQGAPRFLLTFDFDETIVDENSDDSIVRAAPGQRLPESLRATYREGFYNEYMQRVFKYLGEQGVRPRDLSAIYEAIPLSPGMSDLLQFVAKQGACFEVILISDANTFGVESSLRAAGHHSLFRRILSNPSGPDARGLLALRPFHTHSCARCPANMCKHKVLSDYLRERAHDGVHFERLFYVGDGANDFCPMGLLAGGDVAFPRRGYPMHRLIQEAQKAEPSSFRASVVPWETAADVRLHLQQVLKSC
ALR H2O2 inh – inhibitors of human ALR sulfhydryl oxidase, primary screen, biochemical, H2O2 detection, HRP-luminol luminescence, single point | purified ALR, DTT oxidation | inhibition, % (no concentration beside the values) | 290,000 tested, 3.8% active | AID 485317, 2010;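 active = mean replicate inhibition above about 79%, with every replicate also reaching it, limit read from the data; inconclusive = only one of the two criteria met; inactive = mean below limit and not every replicate reaching it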
Target sequence (P55789 whole entry, looked up): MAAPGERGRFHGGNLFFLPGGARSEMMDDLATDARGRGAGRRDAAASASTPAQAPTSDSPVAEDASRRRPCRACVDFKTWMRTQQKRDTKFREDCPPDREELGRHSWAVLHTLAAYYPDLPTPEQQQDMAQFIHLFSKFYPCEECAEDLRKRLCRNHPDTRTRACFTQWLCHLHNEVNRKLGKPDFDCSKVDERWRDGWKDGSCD
Cardio protect – cardioprotection against H2O2-induced cell death, primary screen, uHTS, H9c2 cells, ATPLite luminescence; H9c2 cardiomyocytes, H2O2 injury protection, 2 h; protection from H2O2 cell death, % at 20 µM; 360,000 tested, 0.63% active;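 active = compounds giving at least 50% protection of heart cells from peroxide-induced death in the single-dose screen, raw or plate-pattern-corrected value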;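 also: 0% = DMSO wells with peroxide and 100% = DMSO wells without peroxide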
M18AAP inhibitor – PfM18AAP inhibitors, malaria aminopeptidase, primary screen, biochemical, QFRET, recombinant enzyme | H-Glu-NHMec fluorogenic cleavage | inhibition, % at 7.35 µM | 290,000 tested, 1.2% active | AID 1822, 2009;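 active = inhibition above the campaign mean inhibition over all tested compounds plus 3 SD, cut at about 28% in these data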;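 also: 0% = plate median of test compound wells and 100% = 2 mM ZnCl2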
PfG6PD inh – PfG6PD enzyme inhibitors, primary screen, biochemical, fluorescence intensity, uHTS. glucose-6-phosphate dehydrogenase-6-phosphogluconolactonase (Plasmodium falciparum 3D7). PfGluPho enzyme, NADPH resazurin-diaphorase fluorescence. AID 504690, 2011. 350,000 tested, 0.78% active. inhibition, % at 20 µM;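 active = inhibition reaching at least a set limit at 20 µM in the primary screen, cut at about 59% in these data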;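 also: 0% = DMSO wells with substrate and 100% = DMSO wells lacking glucose-6-phosphate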
* marks the source's active call; other numbers are inactive results; u = inconclusive; x = no result given. In the library only some 5.6% were active in any assay of this set; here they are far more common.

SMILES	PHOSPHO1 inh	ALR H2O2 inh	Cardio protect	M18AAP inhibitor	PfG6PD inh
Cc1ccc(NC(=S)NC(=O)c2c(-c3ccccc3Cl)noc2C)cc1	38	x	-8	12	7
O=C(NCCCn1cccn1)c1cc(COc2ccc(F)cc2Cl)on1	28	-2	0	30*	-14
O=c1c(-c2ccc(O)cc2)coc2c(C3O[C@H](CO)[C@@H](O)[C@H](O)[C@H]3O)c(O)ccc12 (stereo not given in full)	24	99*	6	13	-11
Cc1cccc(Nc2n[nH]c(=S)s2)c1C	100*	99*	0	21	55
CCOc1cc(/C=N/NC(=O)C(N)=O)cc(Br)c1O	-17	91*	-3	3	3
Oc1c(C=Nc2ccccc2Cl)[nH]c2ccccc12	63*	-10	-7	-8	-4
COc1cc(C(C2C(=O)CC(C)(C)CC2=O)C2C(=O)CC(C)(C)CC2=O)ccc1O	x	29	-1	10	3
Nc1ccc2nc(SCc3ccccc3F)sc2c1	-16	99*	-10	3	13
O=C(CNCc1cccs1)Nc1ccc(N2CCCCCC2)cc1	9	99*	-3	14	3
CC1Cc2nc(SCC(=O)Nc3nc4ccccc4s3)n(C)c(=O)c2S1 (stereo not given)	2	99*	-11	-8	27
Cc1ccc(CN(C)c2ccc(S(=O)(=O)N3CCCC3)cn2)cc1	x	2	-10	x	-4
CCOC(=O)CSc1nc2ccccc2c(=O)[nH]1	13	2	58*	2	0
COc1ccc(S(=O)(=O)Nc2ccc(S(=O)(=O)N3CCCCC3)cc2)cc1	32	97*	0	2	-23
C/C=C(\C)C(=O)O[C@@H]([C@H](O)c1cc2ccc(=O)oc2cc1OC)C(C)(C)O	x	-3	-2	x	-1
CCc1ccccc1Nc1nc(N)nc(COC(=O)c2c(C)noc2C)n1	x	-3	9	x	3
CCCCN1C(=O)N(C)C2NC(=S)NC21 (stereo not given)	4	4	3	4	-4
CC(C(=O)N1CCCCC1)N(C)CC(=O)Nc1cccc(F)c1 (stereo not given)	x	0	x	x	-5
Cc1cc(C(=O)CSc2nc3ccc(Cl)cc3[nH]2)c(C)n1CC1CCCO1 (stereo not given)	100*	44	-11	-1	-4
CCC(C(=O)NCCCN1CC(C)CC(C)C1)n1ncn2c(cc3occc32)c1=O (stereo not given)	27	-1	0	5	-12
Oc1ccc2ccccc2c1C=Nc1ccc(N2CCOCC2)cc1	-71	x	x	3	35
O=C(CSCc1ccc(F)cc1)NCc1ccc2c(c1)OCO2	53	6	5	-5	-7
NC(=O)c1nsc(C(=O)N(c2ccccc2)C(C(=O)NC2CCCC2)c2ccc3ncccc3c2)c1N (stereo not given)	35	x	62*	5	-2
O=C(NCc1ccccc1)c1nc[nH]c1C(=O)N1CCN(c2ccccc2)CC1	x	98*	-4	x	4
Cc1ccc2[nH]c(C(=O)N3CCC(C(N)=O)CC3)cc2c1	13	10	-4	-1	-5
CCC(CC)C(=O)c1c[nH]c(C(=O)NCCCN2CCOCC2)c1	66*	5	-3	2	1
SMILES	PHOSPHO1 inh	ALR H2O2 inh	Cardio protect	M18AAP inhibitor	PfG6PD inh
Cc1ccc(-c2nn(-c3ccccc3)c3[nH]c(=O)c(CNCCN(C)C)cc23)cc1	-13	x	x	x	x
O=C(O)COc1ccccc1/C=C1\SC(=S)N(/N=C/c2ccccc2O)C1=O	-10	66	0	33*	-10
COc1ccc(Br)cc1/C=N/NC(=O)CNC(=O)c1cccnc1	-1	7	22	-5	-8
O=C(O)/C=C/c1ccc2c(-c3ccccc3)onc2c1	-21	93*	11	9	-13
CCCC1CC(=O)OC1(C)C(=O)CSc1n[nH]c(-c2ccccc2)n1 (stereo not given)	19	-2	x	-10	x
COc1cc(Br)cc2cc(C(=O)N3CCOCC3)c(=O)oc12	30	-9	16	0	-6
COc1ccccc1/C=N/NC(=O)CNC(=O)c1ccccc1	4	0	12	6	-9
CCCn1cnc2c(N)c(C)c(C)cc21	73*	83*	-2	1	31
CCN(CC)c1ccc(/C=N/OC(C)C(=O)Nc2ccc(C)cc2)cc1 (stereo not given)	-5	x	-14	1	13
S=c1[nH]nc(-c2ccco2)n1Cc1ccccc1	79*	92*	7	16	41
Cc1cnn(Cc2cccnc2)c1N	38	5	4	-9	-9
CC1CCCC(NC(=O)COC(=O)[C@@H](NC(=O)c2ccccc2Cl)C(C)C)C1C (stereo not given in full)	x	-3	4	x	-8
O=C(CSc1ccccn1)NC1CCCc2c1cnn2-c1ccccc1F (stereo not given)	x	x	3	x	-3
CC(C)Cc1ccc(CN2CCC(n3nccc3NC(=O)C3CCCC3)CC2)cc1	9	-17	-4	-4	23
C=CCNC(=O)CSc1nc2sc3c(c2c(=O)n1CCCOC)CCC3	34	81*	-4	8	-2
COc1cc(/C=N/NC(=O)CCNC(=O)c2ccccc2Cl)ccc1O	9	99*	-1	-11	12
COCCCNC(=O)c1ccc(C(=O)NCCCOC)cc1	-10	-3	2	0	-11
O=C(CSc1nncc(=O)[nH]1)Nc1cccc([N+](=O)[O-])c1	36	100*	1	5	20
Cc1cccc(C)c1NC(=O)CSCCO	-26	-5	0	-4	0
Cc1ccc(NC(=O)c2cc(NC(=O)/C=C\C(=O)O)ccc2N2CCCCC2)cc1	9	99*	-3	7	34
CCN(c1ccc(NC(=O)COC(=O)CCC(=O)c2ccc(F)cc2)cc1)C(C)C	22	93*	-2	11	34
CCOc1ccc(-c2c(C(=O)N/N=C/C3CCCCC3)nnn2-c2nonc2N)cc1	22	-4	3	12	-15
COc1ccc(OCc2n[nH]c(=S)o2)cc1	88*	22	-9	20	-14
Cc1nc2c(cc1N)nc(C)n2Cc1ccccc1	14	9	5	-4	4
O=C(O)CCc1ccc(-c2cccs2)n1NC(=O)c1cccs1	42	99*	9	4	2
Cc1nc(SCC(=O)N2CCN(c3ccccc3)CC2)c2oc3ccccc3c2n1	24	x	74*	0	20
Cc1ccccc1OCCn1c(S(=O)(=O)O)nc2c(N)ncnc21	16	5	1	-3	3
CC(=O)N1c2ccccc2C2(O)N=C(C)SC12 (stereo not given)	72*	53	1	42*	58
